# A number with no mark means an inactive call. For some of these results: Entries with a potency or affinity are not part of this list. Active and inactive are the calls of the source. Unless noted, the rule behind the calls is not given here.
# Assays:
# [1] = antimalarial activity against Dd2 strain (AID 2302;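 active = growth inhibition above 50% at the single 2 µM test dose, taken to imply half-maximal potency below 2 µM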;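 note: 0% = DMSO untreated growth and 100% = chloroquine plus artemisinin killed control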); conditions: P. falciparum Dd2 in RBCs, LDH growth readout, 72 h; at 2 µM; hits give high values
# [2] = HepG2 cytotoxicity, primary screen, cytotoxicity control for P. falciparum antimalarial project, cell-based, ATP luminescence (AID 2303;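 active = inhibition above 50%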;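 note: 0% = DMSO wells and 100% = digitonin-killed cells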); conditions: HepG2 viability, 24-48 h, at 10 µM, hits give high values
# [3] = molecular target: L-lactate dehydrogenase (Plasmodium falciparum (isolate CDC / Honduras)) (UniProt Q27743); test: PfLDH activity inhibition – cell lysate, 3D7 strain, counter-screen for P. falciparum growth inhibition project (AID 2304);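 note: 0% = vehicle and 100% = reference inhibitor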; conditions: P. falciparum 3D7 crude extract, LDH APAD/NBT absorbance; at 2 µM; hits give high values
# Sequence of L-lactate dehydrogenase (Plasmodium falciparum (isolate CDC / Honduras)) (Q27743 whole entry, looked up): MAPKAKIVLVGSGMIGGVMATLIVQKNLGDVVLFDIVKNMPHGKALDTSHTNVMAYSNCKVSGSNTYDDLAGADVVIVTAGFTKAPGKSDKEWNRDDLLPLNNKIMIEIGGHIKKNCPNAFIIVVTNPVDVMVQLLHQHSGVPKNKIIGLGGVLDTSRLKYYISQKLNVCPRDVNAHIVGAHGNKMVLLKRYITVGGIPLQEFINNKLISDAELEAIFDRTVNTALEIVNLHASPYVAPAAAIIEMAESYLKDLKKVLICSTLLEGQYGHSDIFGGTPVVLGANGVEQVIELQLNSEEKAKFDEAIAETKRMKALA
# [4] = inhibition of 3D7 malaria parasite growth – strain 3D7 (AID 2306);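 note: 0% = DMSO wells and 100% = chloroquine plus artemisinin control wells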; conditions: P. falciparum 3D7 erythrocytic growth, LDH absorbance, 72 h; at 2 µM; hits give high values
# [5] = molecular target: Calcium-dependent protein kinase 1 (Plasmodium falciparum (isolate 3D7)) (UniProt P62344); test: PfCDPK1 kinase inhibitors, biochemical, TCAMS library (AID 1159585; cut-off not given, nearly all actives have IC50 up to about 0.98 µM;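 note: inhibitors leave more ATP so luminescence rises with inhibition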); conditions: recombinant PfCDPK1, Kinase-Glo ATP depletion luminescence
# Sequence of Calcium-dependent protein kinase 1 (Plasmodium falciparum (isolate 3D7)) (P62344 whole entry, looked up): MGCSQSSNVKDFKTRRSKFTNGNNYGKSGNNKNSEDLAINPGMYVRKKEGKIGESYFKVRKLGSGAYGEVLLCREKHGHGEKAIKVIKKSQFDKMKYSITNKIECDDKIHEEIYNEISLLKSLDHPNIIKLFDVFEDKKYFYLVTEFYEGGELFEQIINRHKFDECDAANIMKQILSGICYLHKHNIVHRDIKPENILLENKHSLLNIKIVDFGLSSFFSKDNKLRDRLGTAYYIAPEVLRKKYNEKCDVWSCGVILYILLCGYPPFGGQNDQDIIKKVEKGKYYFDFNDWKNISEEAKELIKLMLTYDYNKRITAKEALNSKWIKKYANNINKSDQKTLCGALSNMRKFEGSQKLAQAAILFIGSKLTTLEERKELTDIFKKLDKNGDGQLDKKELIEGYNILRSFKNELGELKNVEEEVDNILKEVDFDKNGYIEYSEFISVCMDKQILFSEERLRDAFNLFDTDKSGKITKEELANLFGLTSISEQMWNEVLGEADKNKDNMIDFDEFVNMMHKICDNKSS
# [6] = molecular target: Plasmodium falciparum protein kinase 6 (PK6, PF3D7_1337100) (UniProt Q8IDW1); test: PfPK6 kinase inhibitors, biochemical, TCAMS library (AID 1159586); conditions: recombinant PfPK6, Kinase-Glo ATP depletion luminescence
# Sequence of Plasmodium falciparum protein kinase 6 (PK6, PF3D7_1337100) (Q8IDW1 1-305): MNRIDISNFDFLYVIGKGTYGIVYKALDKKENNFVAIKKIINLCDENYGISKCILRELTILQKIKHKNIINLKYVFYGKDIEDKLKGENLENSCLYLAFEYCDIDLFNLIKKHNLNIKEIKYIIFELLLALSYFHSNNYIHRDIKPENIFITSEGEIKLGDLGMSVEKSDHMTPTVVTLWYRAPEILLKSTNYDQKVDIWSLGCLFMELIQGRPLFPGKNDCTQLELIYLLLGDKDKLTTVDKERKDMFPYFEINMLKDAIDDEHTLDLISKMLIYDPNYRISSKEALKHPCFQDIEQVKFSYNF
# [7] = molecular target: Protein kinase 7 (PK7), Plasmodium falciparum 3D7 (PF3D7_0213400) (UniProt Q7YTF7); test: inhibition of Plasmodium PK7 catalytic activity – biochemical, TCAMS antimalarial set, Kinase-Glo luminescence (AID 1159587); conditions: recombinant PfPK7, Kinase-Glo ATP depletion luminescence
# Sequence of Protein kinase 7 (PK7), Plasmodium falciparum 3D7 (PF3D7_0213400) (Q7YTF7 1-343): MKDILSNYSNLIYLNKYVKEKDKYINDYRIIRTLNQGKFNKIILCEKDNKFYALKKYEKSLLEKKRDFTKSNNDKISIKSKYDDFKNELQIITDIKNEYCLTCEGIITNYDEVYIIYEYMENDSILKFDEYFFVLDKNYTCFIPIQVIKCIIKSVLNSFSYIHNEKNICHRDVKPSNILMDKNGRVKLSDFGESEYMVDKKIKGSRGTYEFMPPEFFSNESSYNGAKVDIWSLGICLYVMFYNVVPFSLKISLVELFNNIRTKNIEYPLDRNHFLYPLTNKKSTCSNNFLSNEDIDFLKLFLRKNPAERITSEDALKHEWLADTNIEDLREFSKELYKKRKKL
# [8] = molecular target: Calcium-dependent protein kinase 4 (Plasmodium falciparum (isolate 3D7)) (UniProt Q8IBS5); test: PfCDPK4 kinase inhibitors, biochemical, TCAMS library (AID 1159588; cut-off not given, nearly all actives have IC50 up to about 0.91 µM); conditions: recombinant PfCDPK4, Kinase-Glo ATP depletion luminescence
# Sequence of Calcium-dependent protein kinase 4 (Plasmodium falciparum (isolate 3D7)) (Q8IBS5 whole entry, looked up): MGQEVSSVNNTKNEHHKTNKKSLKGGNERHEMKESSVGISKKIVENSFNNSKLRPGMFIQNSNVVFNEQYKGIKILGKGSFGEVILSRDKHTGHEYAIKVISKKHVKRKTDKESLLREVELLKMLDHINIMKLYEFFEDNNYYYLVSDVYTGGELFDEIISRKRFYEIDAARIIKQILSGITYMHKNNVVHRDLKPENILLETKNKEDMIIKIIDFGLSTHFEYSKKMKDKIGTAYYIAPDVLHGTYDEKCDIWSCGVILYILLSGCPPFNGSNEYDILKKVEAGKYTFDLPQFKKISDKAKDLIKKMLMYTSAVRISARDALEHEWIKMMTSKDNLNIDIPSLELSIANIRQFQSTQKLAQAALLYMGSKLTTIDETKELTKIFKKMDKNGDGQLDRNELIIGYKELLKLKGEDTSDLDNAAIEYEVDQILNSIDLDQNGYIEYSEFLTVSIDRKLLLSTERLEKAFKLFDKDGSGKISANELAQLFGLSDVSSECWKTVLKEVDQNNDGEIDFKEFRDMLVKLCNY
Compound,growth inhibition [1],inhibition [2],inhibition [3] [%],growth inhibition [4],outcome [5],outcome [6],outcome [7],outcome [8]
Cc1[nH]c(C)c([N+](=O)[O-])c(=O)c1-c1ccc(Oc2ccccc2)cc1,97% (active),11%,3,98% (active),inactive,inactive,inactive,inactive
CC(O)C1CCCCN1C(=O)c1cccc(-c2ccc(-c3nc4ccccc4[nH]3)s2)c1 (stereo not drawn),23%,24%,-1,100% (active),inactive,inactive,inactive,inactive
COc1cc(Cc2cnc(N)nc2N)c2c(c1OC)OC(C)(C)C=C2,2%,7%,-3,93% (active),inactive,inactive,inactive,inactive
COc1ccc(Nc2nc(NC3CCN(Cc4ccccc4)CC3)cc(-c3ccncc3)n2)cc1,40%,26%,0,88% (active),inactive,inactive,inactive,inactive
Fc1ccc(C=NNc2ccnc3ccccc23)cc1,101% (active),21%,4,101% (active),inactive,inactive,inactive,inactive
CN1CCN(c2ccnc3ccc(NC(=O)Nc4ccc(-c5ccncc5)c(C(F)(F)F)c4)cc23)CC1,99% (active),12%,6,99% (active),inactive,inactive,inactive,inactive
CS(=O)(=O)c1ccc(CCNCc2ccc(-c3ccc(CNC4Cc5ccccc5C4)cc3)nc2)cc1,80% (active),18%,-3,100% (active),inactive,inactive,inactive,inactive
Cc1cc(=O)c(-c2cccc(Oc3ccc(Cl)cc3)c2)c(C)[nH]1,95% (active),-2%,-4,96% (active),inactive,inactive,inactive,inactive
CC(C)N1CCC(NCc2ccc(-c3ccc(Cl)cc3)cc2)CC1,48%,50% (active),-3,99% (active),inactive,inactive,inactive,inactive
Cc1cc(C2NC(=O)c3ccccc3N2)c(C)n1-c1ccc2c(c1)OCO2 (stereo not drawn),85% (active),13%,-1,86% (active),inactive,inactive,inactive,inactive
CC(CN(C)C)C(=O)Nc1ccc(-c2ccc(-c3nc4ccc(F)cc4[nH]3)cc2)cc1 (stereo not drawn),95% (active),14%,-2,101% (active),inactive,inactive,inactive,inactive
O=C(NCc1ccc(F)cc1)Nc1cccc(-c2ccc(-c3nc4ccccc4[nH]3)cc2)c1,49%,45%,2,101% (active),inactive,inactive,inactive,inactive
O=C(Nc1ccc(Cl)cc1)OCCn1nnnc1C(c1ccc(Cl)cc1)N1CCOCC1 (stereo not drawn),79% (active),1%,4,90% (active),inactive,inactive,inactive,inactive
Cc1cc2nc(-c3ccc(SCC(=O)Nc4ccc5c(c4)OCCO5)nc3)[nH]c2cc1C,6%,17%,9,85% (active),inactive,inactive,inactive,inactive
CN(C)c1cc(NC(=O)Nc2ccccc2)c2ccccc2n1,98% (active),11%,-5,101% (active),inactive,inactive,inactive,inactive
COc1ccc(CNC2Cc3ccccc3C2)cc1-c1ccc(OC)c(S(=O)(=O)NCCN2CCCC2)c1,97% (active),31%,-9,101% (active),inactive,inactive,inactive,inactive
CCCCOc1ccc(/C=C/c2ccc(-c3c(C)[nH]c(C)c(Cl)c3=O)s2)cc1,96% (active),-4%,-2,97% (active),inactive,inactive,inactive,inactive
NCc1ccc(-c2ccccc2CNC2CCN(Cc3ccccc3)CC2)cc1,3%,20%,-2,94% (active),inactive,inactive,inactive,inactive
CCCCCCCCc1c(C)[nH]c(C)c(Br)c1=O,92% (active),-5%,7,96% (active),inactive,inactive,inactive,inactive
Cc1ccc(CNC(=O)[C@H](CC(C)C)Nc2cc(C)nc(Nc3ccccc3)n2)cc1,19%,12%,-1,97% (active),inactive,inactive,inactive,inactive
Cc1[nH]cnc1Cc1ccc2c(c1O)c1ccccc1n2C,16%,9%,-2,90% (active),inactive,inactive,inactive,inactive

Compound,growth inhibition [1],inhibition [2],inhibition [3] [%],growth inhibition [4],outcome [5],outcome [6],outcome [7],outcome [8]
Cc1cccc(C)c1C1CCN(C2CCC(NC(=O)/C=C/c3ccccc3)CC2)CC1 (stereo not drawn),45%,42%,-1,100% (active),inactive,inactive,inactive,inactive
CCOc1ccc(CCCON2C(N)=NC(N)=NC2(C)C)cc1,93% (active),65% (active),0,93% (active),inactive,inactive,inactive,inactive
CC(=O)c1ccc(O)c(CC(O)CO)c1 (stereo not drawn),-1%,3%,4,100% (active),inactive,inactive,inactive,inactive
CCCCCN1CCCC(CNS(=O)(=O)c2cccc(C(=O)Nc3ccc(C(F)(F)F)cc3)c2)C1 (stereo not drawn),2%,27%,4,96% (active),inactive,inactive,inactive,inactive
CS(=O)(=O)CCNCc1cc(-c2cc3ncnc(Nc4ccc(OCc5cccc(F)c5)c(Cl)c4)c3s2)cs1,48%,8%,-2,99% (active),inactive,inactive,inactive,inactive
Cc1ccccc1C1CCN(c2ccc(C(=O)NC3CC3)cn2)CC1,95% (active),17%,-2,95% (active),inactive,inactive,inactive,inactive
Cc1cc2nc(-c3cc(Br)ccc3O)c(-c3cc(Br)ccc3O)nc2cc1C,12%,2%,-1,96% (active),inactive,inactive,inactive,inactive
Cc1cc(C)c(-c2n[nH]c3c2C(c2cccc(Cl)c2)N(Cc2ccco2)C3=O)c(O)c1 (stereo not drawn),89% (active),-3%,-1,96% (active),inactive,inactive,inactive,inactive
Cc1cc(F)ccc1Nc1nc(N(C)c2ccccc2)c2cccc(OCCO)c2n1,94% (active),34%,0,95% (active),inactive,inactive,inactive,inactive
c1ccc(CCNCc2cccc(-c3ccc(CNc4ccc5ncccc5c4)cc3)c2)cc1,27%,43%,-2,93% (active),inactive,inactive,inactive,inactive
Cc1nc2nc(N)nc(N)c2c(C)c1Cc1c(Cl)cccc1Cl,5%,7%,-1,94% (active),inactive,inactive,inactive,inactive
O=S(=O)(NCCCN1CCOCC1)c1ccc2nccc(Nc3ccc(Oc4ccccc4)cc3)c2c1,92% (active),1%,-2,95% (active),inactive,inactive,inactive,inactive
CN1CCN(c2cc3c(Nc4ccc5c(cnn5Cc5ccccc5)c4)ncnc3cn2)CC1,35%,9%,5,88% (active),inactive,inactive,inactive,inactive
O=C(Nc1ccc(OC2CCN(Cc3ccsc3)CC2)c(Cl)c1)c1ccco1,85% (active),7%,-4,87% (active),inactive,inactive,inactive,inactive
CC(C)(C)OC(=O)c1c(NC(=O)/C=C/c2ccc(O)c(O)c2)sc2c1CCCC2,77% (active),4%,2,97% (active),inactive,inactive,inactive,inactive
O=C(NCc1ccccc1)Nc1ccc(-c2cccc(-c3nc4ccc(C(F)(F)F)cc4[nH]3)c2)cc1,23%,56% (active),-1,97% (active),inactive,inactive,inactive,inactive
C[C@@H](N=C(Nc1ccc(C#N)cc1O)Nc1ccccc1Cl)c1ccc(Br)cc1,70% (active),33%,0,98% (active),inactive,inactive,inactive,inactive
CCc1nc2nc(C)cc(Nc3ccc(F)c(Cl)c3)n2n1,77% (active),2%,-3,90% (active),inactive,inactive,inactive,inactive
CN(C)CCNC(=O)c1cc2c(-c3ccc(Cl)cc3)nn(C)c2s1,81% (active),18%,-1,98% (active),inactive,inactive,inactive,inactive
COc1ccc(S(=O)(=O)N2CCCC(C)C2)cc1N1CCN(C(=O)c2ccc([N+](=O)[O-])o2)CC1 (stereo not drawn),4%,-3%,-2,94% (active),inactive,inactive,inactive,inactive
